SKKanGAS inh – SKKanGAS growth inhibition. hit rate 1.3% among 300,000. inhibition, % at 7.5 µM. S. pyogenes SKKanGAS, kanamycin growth, BacTiter-Glo, 6 h;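 active = mean replicate score, as percent of positive control median, at least 50; inconclusive = mean below 50 but one replicate at or above 50; inactive = mean and every replicate below 50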;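 also: strain carries kanamycin resistance gene driven by streptokinase promoter and grows in 40 µg/ml kanamycin; loss of luminescence reflects streptokinase promoter inhibition or plain growth inhibition; 0% = median of DMSO wells and 100% = positive control at its reference dose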
IEC-6 tox – kills IEC-6 intestinal cells in KLF5 counter-screen | IEC-6 cytotoxicity, luminescence viability | inhibition, % at 5 µM | hit rate 0.78% among 290,000 | AID 1825;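 also: 0% = plate median of test compound wells and 100% = cytotoxic reference compound wells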
KLF5 inh – kruppel-like factor 5 inhibition. DLD-1 KLF5 promoter-luciferase reporter, luminescence. inhibition, % at 5 µM. hit rate 0.23% among 290,000. AID 1700;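 active = inhibition above a per-plate limit of that plate's mean compound inhibition plus 3 SD, cut at about 60% in these data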;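 also: 0% = DMSO wells and 100% = LY294002 at 200 µM; higher means less KLF5 promoter-driven luciferase light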
CSC inhib – blocks cancer stem cells; cancer stem cell-like cells viability, luminescence; inhibition, % at 7.5 µM; hit rate 1.1% among 300,000; in the data active = inhibition above about 75%; inconclusive = no clear call, values can overlap the other calls; tested in HMLE shEcad cells
aSyn UTR inh – MLPCN primary screen, SNCA 5' untranslated region; hit rate 0.82% among 300,000; inhibition, % (tested at 7.5 µM); AID 1813; alpha-synuclein 5'UTR reporter, inhibitor activity; in the data active = inhibition above about 60%; inconclusive = no clear call, values can overlap the other calls;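 also: H4 neuroglioblastoma cells stably carrying SNCA 5'UTR luciferase fusion; 0% = DMSO wells and 100% = positive control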
IEC-6 tox confirm – confirmation of cytotoxic compounds in rat IEC-6 intestinal epithelial cells. AID 1907. inhibition, % at 5 µM. hit rate 63% among 1,900. IEC-6 rat intestinal epithelial viability, luminescence. shares compounds with IEC-6 tox;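 also: 0% = vehicle and 100% = reference cytotoxic drug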
Active calls of the source: *; ? = inconclusive; . = no result shown. In the library only some 3% were active in any assay of this set; here they are far more common. Rule as the data show it, unless noted: active = inhibition above about 22%; inactive = the rest.

SMILES	SKKanGAS inh	IEC-6 tox	KLF5 inh	CSC inhib	aSyn UTR inh	IEC-6 tox confirm
Cc1c(Cl)cccc1NC(=O)C1CC2CCC1C2 (stereo not given)	3	.	.	-2	-6	.
CCn1cc(CCCC(=O)NCc2ccc(OC)cc2)c2ccccc21	2	0	-46	-5	15	.
Cc1ccc(NC(=O)[C@H](Cc2c[nH]c3ccccc23)NC(=O)[C@@H]2Cc3ccccc3CN2)c(C)c1	-2	32*	52	-13	23	6
CCCC(=O)NC(c1ccccc1Cl)c1c(O)ccc2ccccc12 (stereo not given)	-1	-4	-14	9	6	.
O=C(O)CCCCCNC(=O)Cn1nnc2ccccc2c1=O	-3	3	-7	-10	-19	.
COc1ccccc1C(=O)Nc1nnc(CCc2ccccc2)s1	-9	44*	15	52	-213	56*
CCOC(=O)c1sc(NC(=O)C(C)Sc2nnc(N)s2)nc1C (stereo not given)	0	0	2	-8	12	.
C=CCOc1ccc2nc(NC(=O)OC)[nH]c2c1	2	82*	51	51	66*	53*
CCc1nnc(NC(=O)c2ccc(S(=O)(=O)N(CC)Cc3ccccc3)cc2)o1	15	26*	23	.	9	2
COC(=O)Cc1c[nH]c2cccc(OCC(O)CN(Cc3ccc([N+](=O)[O-])cc3)C(C)(C)C)c12 (stereo not given)	-3	-8	-55	0	-8	.
O=S(=O)(c1ccccc1)c1nc(-c2ccc(F)cc2)oc1N1CCOCC1	-3	6	6	-8	0	.
Cc1ccc(-n2ncc(C(=O)Nc3cc(Cl)cc(Cl)c3)c2C2CCNCC2)cc1C	-6	98*	52	.	93*	97*
COc1ccc(CNC(=O)C/C(C)=N/NC(=O)c2cc(OC)cc(OC)c2)cc1	-4	77*	39	-3	-23	5
Cc1ccc(OCC(=O)NC(=S)Nc2ccccn2)c(Br)c1	8	-4	-112	-7	39	.
C=C(C)COc1ccc(-c2[nH]ncc2-c2ccc(OC)c(OC)c2)c(O)c1	2	62*	51	92*	-13	57*
CCOc1cc(/C=N/O)cc(Br)c1OCC	-3	-3	-10	-2	-3	.
O=[N+]([O-])c1cccc2ccc(/C=C/c3ccc(Cl)cc3)nc12	3	10	-25	66	-149	.
Nc1ccc(-c2nc(-c3ccccc3)nc3ccccc23)cc1	0	0	-6	40	33	.
COc1ccc(NS(=O)(=O)c2cc(N/C(=N\S(=O)(=O)c3ccccc3)c3ccc(F)cc3)ccc2Cl)cc1	31	39*	12	46	15	0
O=C(Nc1ccc(N2CCOCC2)cc1)c1ccncc1	-2	5	-29	-2	-51	.
CN(C)c1ccc(/C=C/c2ccc3c4ccccc4ccc3[n+]2-c2ccccc2)cc1	.	65*	45	.	.	80*
Cc1ccc(C(=O)CCNc2ccc(F)c(Cl)c2)o1	2	31*	-7	28	-19	34*
CCC(C)N(C(=O)COC(=O)c1ccccc1SCC(=O)N1CCCC1)C1CCS(=O)(=O)C1 (stereo not given)	1	4	0	-7	-13	.
COc1ccc(N2CCN(C(=S)NCc3ccccc3)CC2)cc1	-1	-5	8	-5	21	.
COc1ccc(C2=NOC(COc3ccc4c(C)cc(=O)oc4c3)C2)c(OC)c1 (stereo not given)	1	60*	49	61	83*	56*
SMILES	SKKanGAS inh	IEC-6 tox	KLF5 inh	CSC inhib	aSyn UTR inh	IEC-6 tox confirm
O=[N+]([O-])c1cccc(C=Nc2cccc3ccccc23)c1O	13	32*	-39	23	2	12
CCCn1c(CN2CCN(C(=O)OCC)CC2)nc2cc(NC(=O)CC)ccc21	10	53*	61	45	-23	24*
CC(NCC(O)COc1ccc2ccccc2c1)c1ccccc1 (stereo not given)	3	53*	8	22	59	9
O=C(N/N=C/c1ccccc1)c1ccc(CN2C(=O)c3cccc4cccc2c34)cc1	13	4	13	49	9	.
O=C(c1ccccc1-c1ccccc1)N1CCN(c2ccccn2)CC1	0	34*	35	58	-2	39*
O=C(NCc1ccccc1C(F)(F)F)C1CCC(=O)N(CCCc2ccccc2)C1 (stereo not given)	13	-1	-34	3	15	.
CN(CC(=O)Nc1ccccc1C(F)(F)F)C(=O)c1cccc(-n2cccc2)c1	3	.	.	3	-1	.
Cc1cc2[nH]c3c(c[n+](C)c4ccccc34)c2cc1C	5	65*	58	104*	101*	55*
CCn1c(SCC(=O)Nc2cccc(C)c2)nc2ccccc2c1=O	6	22*	-34	23	4	7
COc1cc(C(=O)Nc2ccc(C)cc2)c2ccccc2n1	-2	84*	62	50	82*	65*
Cc1cccc2cc(/C=N/Nc3ccc(C(=O)O)cc3)c(Cl)nc12	-4	27*	-128	-2	-197	48*
CCCOc1ccc(NC(=O)C2CC(=O)N/C(=N/N=C(C)/C=C/c3ccc(N(C)C)cc3)S2)cc1 (stereo not given)	44	3	1	24	-79	.
CC1=Nc2nc(N3CCCCC3)c(C#N)c3c4c(nc(c23)N1)N(c1ccc(C(C)C)cc1)C(=O)C4	36	-6	1	-3	-5	.
CCCCCCn1c(-c2cccs2)n[nH]c1=S	8	-1	11	12	20	.
COc1cc(OC)cc(C(=O)Nc2ccc(N3CCN(C(=O)c4cccs4)CC3)cc2)c1	9	36*	20	14	-180	31*
O=C(N/N=C/c1ccc([N+](=O)[O-])o1)c1cc(-c2ccc(-c3ccccc3)cc2)nc2ccccc12	74*	36*	32	78*	76*	52*
CC(C)(C)C(=O)Cn1ncc(Br)c(Br)c1=O	1	29*	-19	.	-92	9
CCn1c(O)c(C2=c3ccccc3=NC2=O)c2cc(Br)ccc21	35	0	-17	23	-23	.
O=C1NC(=S)S/C1=C/c1ccc(Oc2cnccn2)cc1	10	4	-5	-6	-58	.
Cc1ccc(N=Cc2c(C)[nH]n(-c3nc4ccccc4[nH]3)c2=O)cc1	66*	35*	-9	95*	23	53*
CCn1c(SCC(=O)N2CCN(c3ccc(Cl)cc3)CC2)nc2ccccc2c1=O	8	-7	-31	4	-11	.
COc1ccc(-c2cn[nH]c2-c2ccc(OCC(=O)NN)cc2O)cc1OC	3	5	-15	-4	26	.
C#CC(=O)N(c1cc(OC)ccc1OC)C(C(=O)NC1CCCC1)c1cccs1 (stereo not given)	1	101*	32	21	25	95*
Cc1ccc(F)c(NC(=S)Nc2cccc3ccccc23)c1	16	65*	-80	41	-2	-2

Screening data deposited in PubChem BioAssay by several laboratories.
